Experimental findings from PubChem BioAssay (NCATS) are described below.

The structures appear in SMILES notation. Results filed as inconclusive are left out. Calls of active or inactive are those of the source. Unless noted, calls follow the shape of the dose curve; as a rule, active = well fitted curve in the direction sought with a large enough effect; inconclusive = small, poorly fitted or top-dose-only effect, or another doubt; inactive = no such curve, though single readings can be large; an effect the other way counts as inactive or inconclusive.

Test [1] in a line: qHTS assay for small molecule antagonists of peroxisome proliferator-activated receptor delta signaling (AID 588535; active = well fitted inhibition curve with a large enough effect in the signal ratio, with a control signal flat, not every such curve was filed as active; the % refers to the signal ratio;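 as to max response: cells co-treated with a PPAR-delta agonist as stimulator during compound exposure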). As to conditions: HEK293T PPARd-UAS-bla, beta-lactamase FRET ratio, 18 h; 460 nm channel. A digest of the protocol:
(§1)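 Fluorescence from CCF4-loaded GeneBLAzer PPAR-delta-UAS-bla HEK293T cells (2 hrs RT loading) quantified reporter inhibition after an 18 hr, 37 C compound exposure across a titration.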
A general note: In qHTS, concentration-response curves come from the screen itself.

For test [2], the target named is Peroxisome proliferator-activated receptor delta (Homo sapiens) (UniProt Q03181). Described as above. As to conditions: HEK293T PPARd-UAS-bla, beta-lactamase FRET ratio, 18 h; series mostly up to 76.7 µM. A digest of the protocol: as §1
In test [3] the target is Peroxisome proliferator-activated receptor gamma (Homo sapiens) (UniProt P37231). In words: qHTS assay for small molecule agonists of peroxisome proliferator-activated receptor gamma signaling (AID 588536; active = well fitted curve in the direction sought with a large enough effect in the signal ratio, with a control signal flat, not every such curve was filed as active; the % refers to the signal ratio;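 also: 0% = DMSO basal wells and 100% = rosiglitazone at 2 µM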). As to conditions: HEK293 PPARg-UAS-bla, beta-lactamase ratio, 16 h, percent of rosiglitazone response, DMSO as zero; series mostly up to 76.7 µM. The gist of the method:
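Compound treatment: 16 h, 37 C, HEK293 GeneBLAzer cells. Detection: CCF4, 2 h RT. Values: Hill-fit EC50, efficacy as % of 2 uM rosiglitazone.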

The target is the same in test [4]. Kind of test: qHTS assay for small molecule antagonists of peroxisome proliferator-activated receptor gamma signaling (AID 588537; active = well fitted inhibition curve with a large enough effect in the signal ratio, with a control signal flat, not every such curve was filed as active; the % refers to the signal ratio;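 also: reporter cells co-stimulated with 50 nM rosiglitazone agonist during compound treatment; % of control where 0% means no effect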). As to conditions: HEK293 PPARg-UAS-bla, beta-lactamase ratio, antagonist mode; series mostly up to 76.8 µM. The gist of the method: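 Fluorescence at 460 and 530 nm (405 nm excitation) reported beta-lactamase cleavage of CCF4 after 2 h room-temperature loading. HEK293 reporter cells in 1% charcoal/dextran-treated FBS had received compound and rosiglitazone for 16 h.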

Test [5] can be described thus: qHTS assay for small molecule agonists of retinoid X receptor alpha signaling (AID 588544; calls by dose curve; also: potency is read from the fitted curve at half-maximal effect). The settings on record: HEK293T RXRa-UAS-bla, beta-lactamase reporter, 18 h; 530 nm emission.
For test [6], the target named is Retinoic acid receptor RXR-alpha (Homo sapiens) (UniProt P19793). The test is described as above. As to conditions: HEK293T RXRa-UAS-bla, beta-lactamase reporter, 18 h; series mostly up to 76.7 µM.
Test [7] has as its target Luciferin 4-monooxygenase (Photinus pyralis) (UniProt P08659). Kind of test: Biochemical firefly luciferase enzyme assay for NPC (AID 624030).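 Also: purified P. pyralis luciferase at 10 nM with luciferin and ATP substrate; 0% = DMSO and -100% = full luciferase inhibition by PTC124 control; nearly all actives have a fitted effect of over 70% in size.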 As to conditions: purified P. pyralis luciferase, luminescence, 5 min; series mostly up to 58.6 µM. The gist of the method: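 Purified P. pyralis luciferase at 10 nM in 50 mM Tris Acetate (final), luminescence read within 5 minutes of enzyme addition to compounds. Activity normalised to PTC124 versus DMSO; concentration-response curves classed by r2, magnitude and activity.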

Test [8] has as its target Voltage-gated inwardly rectifying potassium channel KCNH2 (Homo sapiens) (UniProt Q12809). In words: qHTS Assay for Small Molecule Inhibitors of the Human hERG Channel Activity (AID 588834).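 Also: lower thallium flux fluorescence means stronger hERG block; nearly all actives have a fitted effect of over 50% in size.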 Also: potency is read from the fitted curve at half-maximal effect. The settings on record: U2OS BacMam hERG, FluxOR thallium flux fluorescence; series mostly up to 92.2 µM. The gist of the method: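 hERG block measured as reduced thallium-dye (FluxOR) fluorescence after stimulation buffer addition, read over 2 min. Cells were hERG-BacMam-transduced U2OS exposed to compound ~10 min […]; concentration-response fitted with Hill equation for AC50.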

A short description of test [9]: S16 Schwann cell viability assay (CellTiter-Glo assay) (AID 624031). Also: nearly all actives have a fitted effect of over 70% in size. Also: potency is read from the fitted curve at half-maximal effect. The settings on record: S16 rat Schwann cells viability, 24 h; series mostly up to 57.5 µM. The gist of the method:
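Rat S16 Schwann cells without reporter constructs received compound or DMSO for 24 h at 37 °C under 5% CO2. Cellular ATP was then quantified by CellTiter-Glo luminescence, with vehicle wells defined as 0% activity and cell-free wells as reference.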
In general terms: Cellular ATP, detected with luciferase, serves as a proxy for viable cell number.

The nature of test [10]: S16 Schwann cell PMP22 intronic element firefly luciferase assay (AID 624032). Also: nearly all actives have a fitted effect of over 30% in size. Also: potency is read from the fitted curve at half-maximal effect. The settings on record: S16 rat Schwann cells, PMP22 element FLuc, 24 h; series mostly up to 57.5 µM. A digest of the protocol: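 Rat S16 Schwann cells stably carrying firefly luciferase driven by a PMP22 intronic element, in 10% FBS, treated 24 h at 37 C. ONE-Glo luminescence normalized to PTC124 control and DMSO (0%); curves classed by r2, magnitude and activity.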

Test [11] in a line: S16 Schwann cell PMP22 intronic element beta-lactamase assay (AID 624044; calls by dose curve;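 also: 0% = DMSO and -100% = potassium clavulanate positive control; nearly all actives have a fitted effect of over 15% in size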). As to conditions: S16 rat Schwann cells, PMP22 element beta-lactamase FRET, 24 h; series mostly up to 38.3 µM. A digest of the protocol:
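Beta-lactamase reporter under a PMP22 intronic regulatory element in stable S16 rat Schwann cells; 24 h compound exposure. 460 nm blue signal normalized between DMSO (0%) and potassium clavulanate, with 535 nm FRET tracking viability; curves classed by r2 and response.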

Test [12] deals with Glutaminase kidney isoform, mitochondrial (Homo sapiens) (UniProt O94925). In words: qHTS for Inhibitors of Glutaminase (GLS): LOPAC Validation (AID 624146).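 Also: glutamate product detected by oxidase and peroxidase coupled Amplex red fluorescence gain; % is scaled to controls: 0 for no effect and ±100 for the full control effect; nearly all actives have a fitted effect of over 60% in size.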 As to conditions: glutaminase enzyme activity inhibition; series mostly up to 46.1 µM. A digest of the protocol:
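hKGA in 45 mM KH2PO4 (pH 8.2), 0.02% Tween-20 with compound, then 1mM L-Glutamine (stock as added) plus glutamate oxidase/HRP/Amplex red coupling mix. Fluorescence read initially and after 30 min at RT; signal change reflects glutamate formation.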

The nature of test [13]: qHTS of Trypanosoma Brucei Inhibitors: LOPAC Validation (AID 624147). Also: 0% is about no effect. The settings on record: purified enzyme assay, luminescence, 45 min; series mostly up to 57.5 µM. A digest of the protocol:
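ADP (130 uM final) triggers the TbPYK reaction after compound addition; incubation is 45 min at room temperature. Kinase-Glo Plus is then added and luminescence imaged. Normalized data are fitted to concentration-effect curves.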

Test [14] addresses Glucagon-like peptide 1 receptor (Homo sapiens) (UniProt P43220). Kind of test: qHTS of GLP-1 Receptor Agonists: LOPAC Validation (AID 624148).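 Also: 0% is about no effect; higher luminescence signal means agonism.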 The settings on record: GLP-1R agonist cell assay; series mostly up to 46.1 µM. The gist of the method: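 HEK293 cells stably co-expressing GLP-1R and a cAMP-responsive luciferase reporter, plated 12 hours before compound, then incubated 4-6 hr at 37 deg C. Luminescence read 12 min after detection reagent.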

A short description of test [15]: qHTS of Nrf2 Activators: LOPAC Validation (AID 624149). Also: 0% is about no effect. The settings on record: Nrf2/ARE reporter cell assay; series mostly up to 46.1 µM. The gist of the method:
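Cells (AREc32_Fluc) are plated at 1000 per well in OPTI-MEM containing 5% FBS and left overnight. Compounds are pinned in and incubated 24 hr at 37 deg C, and firefly luciferase is detected with Steady-Glo.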

Test [16] can be described thus: HTS Assay for Allosteric Antagonists of the Human D2 Dopamine Receptor: Hit Validation in HTRF (AID 624455).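 Also: stable D1 dopamine receptor cell line scored for blocking the D1 response; % is scaled to controls: 0 for no effect and ±100 for the full control effect.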 The settings on record: Cells stably expressing D1 dopamine receptor, inhibition mode; series mostly up to 46.1 µM. A digest of the protocol: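 Inhibition of the D1-mediated response is measured by HTRF in cells that stably express the D1 dopamine receptor. Compounds reaching this step are hits from calcium-flux antagonism testing at EC80 dopamine in inducible Hek293 Trex D2 cells.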
Background: Time-resolved FRET reads energy transfer from a long-lived donor to a nearby acceptor.

Chain of Peroxisome proliferator-activated receptor gamma (Homo sapiens) (P37231 whole entry, looked up): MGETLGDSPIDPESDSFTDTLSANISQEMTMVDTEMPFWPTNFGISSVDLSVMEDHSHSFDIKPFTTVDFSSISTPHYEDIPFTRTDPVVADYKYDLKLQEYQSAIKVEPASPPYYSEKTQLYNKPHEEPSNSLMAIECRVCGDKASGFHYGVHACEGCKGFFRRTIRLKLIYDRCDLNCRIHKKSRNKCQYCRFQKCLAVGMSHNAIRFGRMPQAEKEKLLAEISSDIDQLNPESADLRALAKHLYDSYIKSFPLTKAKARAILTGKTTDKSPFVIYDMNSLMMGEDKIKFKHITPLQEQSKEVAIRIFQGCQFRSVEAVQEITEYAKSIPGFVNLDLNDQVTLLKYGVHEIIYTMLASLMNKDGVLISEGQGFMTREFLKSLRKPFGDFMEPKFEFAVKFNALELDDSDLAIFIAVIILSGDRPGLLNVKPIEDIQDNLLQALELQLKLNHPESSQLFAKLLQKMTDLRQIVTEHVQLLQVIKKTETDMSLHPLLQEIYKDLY
Chain of Luciferin 4-monooxygenase (Photinus pyralis) (P08659 whole entry, looked up): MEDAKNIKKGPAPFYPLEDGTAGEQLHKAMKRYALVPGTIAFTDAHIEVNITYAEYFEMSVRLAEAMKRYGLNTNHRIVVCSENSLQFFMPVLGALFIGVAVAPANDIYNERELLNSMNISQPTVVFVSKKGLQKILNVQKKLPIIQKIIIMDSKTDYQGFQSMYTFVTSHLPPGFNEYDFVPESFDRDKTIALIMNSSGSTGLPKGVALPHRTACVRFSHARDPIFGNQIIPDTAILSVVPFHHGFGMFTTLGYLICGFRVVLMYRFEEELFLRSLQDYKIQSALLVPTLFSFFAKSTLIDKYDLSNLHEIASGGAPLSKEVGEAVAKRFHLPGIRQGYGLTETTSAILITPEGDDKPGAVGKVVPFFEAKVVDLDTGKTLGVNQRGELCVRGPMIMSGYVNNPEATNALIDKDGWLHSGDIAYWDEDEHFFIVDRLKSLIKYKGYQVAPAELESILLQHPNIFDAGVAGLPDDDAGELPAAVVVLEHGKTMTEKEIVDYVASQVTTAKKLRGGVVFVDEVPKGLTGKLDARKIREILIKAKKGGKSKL
Chain of Glucagon-like peptide 1 receptor (Homo sapiens) (P43220 whole entry, looked up): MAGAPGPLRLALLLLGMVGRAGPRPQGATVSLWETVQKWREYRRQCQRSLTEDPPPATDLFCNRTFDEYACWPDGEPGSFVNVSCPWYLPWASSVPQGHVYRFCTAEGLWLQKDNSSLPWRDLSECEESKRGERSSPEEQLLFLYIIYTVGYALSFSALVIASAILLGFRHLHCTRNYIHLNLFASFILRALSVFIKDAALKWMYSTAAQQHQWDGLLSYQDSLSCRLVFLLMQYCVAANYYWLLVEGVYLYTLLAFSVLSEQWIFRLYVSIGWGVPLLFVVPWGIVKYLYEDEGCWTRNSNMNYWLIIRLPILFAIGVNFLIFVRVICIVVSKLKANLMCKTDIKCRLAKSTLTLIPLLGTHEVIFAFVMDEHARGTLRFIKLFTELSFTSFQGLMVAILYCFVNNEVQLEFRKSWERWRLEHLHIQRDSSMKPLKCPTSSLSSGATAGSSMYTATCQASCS
Chain of Voltage-gated inwardly rectifying potassium channel KCNH2 (Homo sapiens) (Q12809 whole entry, looked up): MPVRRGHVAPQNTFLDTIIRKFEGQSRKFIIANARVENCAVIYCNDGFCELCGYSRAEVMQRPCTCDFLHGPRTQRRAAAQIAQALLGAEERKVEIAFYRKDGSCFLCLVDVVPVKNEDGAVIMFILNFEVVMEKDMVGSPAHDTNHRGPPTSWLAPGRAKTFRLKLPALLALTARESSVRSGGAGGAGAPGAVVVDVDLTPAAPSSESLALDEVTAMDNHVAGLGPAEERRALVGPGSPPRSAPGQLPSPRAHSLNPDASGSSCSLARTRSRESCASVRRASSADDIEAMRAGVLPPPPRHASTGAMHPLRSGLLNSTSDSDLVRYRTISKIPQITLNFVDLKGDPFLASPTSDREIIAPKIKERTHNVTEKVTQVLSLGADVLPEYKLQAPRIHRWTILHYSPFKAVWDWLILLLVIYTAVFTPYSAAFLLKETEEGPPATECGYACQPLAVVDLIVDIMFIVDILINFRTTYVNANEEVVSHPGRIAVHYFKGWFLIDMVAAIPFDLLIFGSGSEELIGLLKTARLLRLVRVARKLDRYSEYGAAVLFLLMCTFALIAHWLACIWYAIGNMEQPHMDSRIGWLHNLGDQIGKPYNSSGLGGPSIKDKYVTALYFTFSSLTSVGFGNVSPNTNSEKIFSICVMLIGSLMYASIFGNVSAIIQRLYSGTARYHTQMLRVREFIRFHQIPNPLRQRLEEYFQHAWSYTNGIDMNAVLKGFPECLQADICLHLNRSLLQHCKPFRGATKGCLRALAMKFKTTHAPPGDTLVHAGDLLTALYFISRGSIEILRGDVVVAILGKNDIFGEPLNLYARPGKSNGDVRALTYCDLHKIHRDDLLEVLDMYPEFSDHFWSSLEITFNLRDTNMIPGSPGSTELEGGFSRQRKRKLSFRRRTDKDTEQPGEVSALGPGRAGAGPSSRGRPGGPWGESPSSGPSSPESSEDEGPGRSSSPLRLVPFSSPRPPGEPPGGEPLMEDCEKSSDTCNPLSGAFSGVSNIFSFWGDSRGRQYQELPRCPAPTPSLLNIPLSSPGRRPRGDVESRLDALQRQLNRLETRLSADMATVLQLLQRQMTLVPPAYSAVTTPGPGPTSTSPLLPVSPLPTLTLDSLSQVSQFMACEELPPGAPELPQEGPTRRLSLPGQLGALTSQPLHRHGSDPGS
Chain of Glutaminase kidney isoform, mitochondrial (Homo sapiens) (O94925 whole entry, looked up, canonical isoform): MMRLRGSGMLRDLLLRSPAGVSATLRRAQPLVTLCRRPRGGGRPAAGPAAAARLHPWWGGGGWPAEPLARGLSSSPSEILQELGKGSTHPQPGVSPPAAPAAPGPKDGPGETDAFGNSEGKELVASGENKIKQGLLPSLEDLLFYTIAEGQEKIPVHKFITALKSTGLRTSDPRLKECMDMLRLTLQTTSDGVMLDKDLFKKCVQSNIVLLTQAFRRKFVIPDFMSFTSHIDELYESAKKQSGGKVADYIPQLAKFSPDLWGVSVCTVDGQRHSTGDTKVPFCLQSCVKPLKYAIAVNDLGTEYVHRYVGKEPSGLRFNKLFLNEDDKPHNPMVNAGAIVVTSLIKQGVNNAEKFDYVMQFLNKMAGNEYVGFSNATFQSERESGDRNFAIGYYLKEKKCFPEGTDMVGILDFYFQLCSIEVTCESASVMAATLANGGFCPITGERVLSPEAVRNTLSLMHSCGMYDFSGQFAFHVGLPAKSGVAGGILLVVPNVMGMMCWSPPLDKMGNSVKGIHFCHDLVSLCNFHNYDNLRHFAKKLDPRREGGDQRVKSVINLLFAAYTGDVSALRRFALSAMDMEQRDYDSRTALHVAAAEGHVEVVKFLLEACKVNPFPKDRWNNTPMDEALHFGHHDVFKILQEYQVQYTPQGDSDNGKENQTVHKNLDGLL
Chain of Peroxisome proliferator-activated receptor delta (Homo sapiens) (Q03181 whole entry, looked up): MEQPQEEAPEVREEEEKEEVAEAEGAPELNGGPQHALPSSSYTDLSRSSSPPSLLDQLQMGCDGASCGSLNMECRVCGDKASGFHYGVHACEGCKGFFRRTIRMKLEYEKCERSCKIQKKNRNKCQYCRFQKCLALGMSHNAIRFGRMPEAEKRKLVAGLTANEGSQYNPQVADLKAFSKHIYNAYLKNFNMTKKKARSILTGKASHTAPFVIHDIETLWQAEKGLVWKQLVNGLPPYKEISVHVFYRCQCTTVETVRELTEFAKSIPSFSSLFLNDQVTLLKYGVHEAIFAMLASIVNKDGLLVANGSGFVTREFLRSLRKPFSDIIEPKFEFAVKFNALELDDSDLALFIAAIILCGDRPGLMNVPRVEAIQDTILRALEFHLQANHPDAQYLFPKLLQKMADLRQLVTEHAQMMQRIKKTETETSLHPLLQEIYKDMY
Chain of Retinoic acid receptor RXR-alpha (Homo sapiens) (P19793 whole entry, looked up): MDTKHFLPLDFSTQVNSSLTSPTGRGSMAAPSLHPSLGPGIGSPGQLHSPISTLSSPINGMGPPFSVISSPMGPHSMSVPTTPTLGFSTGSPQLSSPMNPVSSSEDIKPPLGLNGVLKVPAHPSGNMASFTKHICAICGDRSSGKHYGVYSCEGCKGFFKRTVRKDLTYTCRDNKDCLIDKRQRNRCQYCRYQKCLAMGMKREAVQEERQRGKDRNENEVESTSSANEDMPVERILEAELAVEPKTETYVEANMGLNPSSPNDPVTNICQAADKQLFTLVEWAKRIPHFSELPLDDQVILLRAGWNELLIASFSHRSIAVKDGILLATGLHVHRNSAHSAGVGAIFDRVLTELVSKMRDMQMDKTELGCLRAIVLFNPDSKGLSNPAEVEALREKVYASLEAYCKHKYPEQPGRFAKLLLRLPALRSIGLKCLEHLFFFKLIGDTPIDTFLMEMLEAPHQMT

As to `Cc1cc(C(C)(C)C)c(O)c(C(C)(C)C)c1`, the max response was 13.8% in test [1] and -14.9% in test [5]. The outcome in test [2], in [3] and in test [4] was inactive. For the same compound, the Potency in [6] is 17.8 µM (active). The Potency result in [7] is “inactive”.

For the compound `CN1CCCN(C(c2ccccc2)c2ccc(Cl)cc2)CC1` (stereo unspecified), the Potency was 8.91 µM (active) in test [8], 32.2 µM (active) in [9] and 28.7 µM (active) in test [10]. Also, the Potency result in [7] and in [11] was “inactive” throughout.

Regarding `Nc1ccc2cc3ccc(N)cc3nc2c1`, the Potency in [8] is 12.6 µM (active). Further, the Potency entry in test [7], in [9] and in test [10] was “inactive” in each case.

Take `CN1C(CSCC(F)(F)F)Nc2cc(Cl)c(S(N)(=O)=O)cc2S1(=O)=O` (stereo unspecified): the Potency entry in test [7] was “inactive”.

With `O=C(COCCOCCOCC(=O)Nc1c(I)cc(I)c(C(=O)O)c1I)Nc1c(I)cc(I)c(C(=O)O)c1I`, the Potency entry in [7] is “inactive”.

With `CN=C(N)NC(=O)Nc1c(C)cccc1C`, the Potency entry in test [7] is “inactive”.

Consider `Cn1cnc2c(NCc3ccccc3)nc(NCCO)nc21`, for which the Potency result in test [8] and in test [12] was “inactive” each time. Further, the call in test [13], in test [14], in test [15] and in test [16] was inactive.

Consider `CCCCCC[C@@H](CCC)C(=O)O`, for which, in test [7], the Potency result was “inactive”.

As for `CCOC(=O)c1ccc(NC(=O)CN2CCCCC2)cc1`, the Potency entry in test [7] is “inactive”.

Take `C[C@@]12CCC[C@H]1[C@@H]1CC[C@H]3C[C@@H](O)CC[C@]3(C)[C@H]1CC2`: the Potency result in test [7] was “inactive”.

Take `COc1ccccc1N1CCN(CCN2C(=O)CC3(CCCC3)CC2=O)CC1`: the Potency in test [8] was 1.12 µM (active). For the same compound, in test [12], the Potency entry was “inactive”. For the same compound, the compound was classed as inactive in test [13], in [14], in [15] and in [16].

With `CCOC(=O)Cn1cccc1-c1nc(-c2ccc(OC)cc2)c(-c2ccc(OC)cc2)s1`, the Potency result in test [7] is “inactive”.

Turning to `CCCCCCCCCCCCCCCCCCNC(=O)OC1CCN(C(=O)OC[C@H](COC(=O)N(Cc2cccc[n+]2CC)C(=O)c2ccccc2OC)OC)CC1`, the Potency entry in test [7] was “inactive”.

On to `N#C/C(=C1/SC[C@@H](c2ccc(Cl)cc2Cl)S1)n1ccnc1`, for which the Potency result in [7] is “inactive”.

Turning to `C=CCOc1cc(Cl)ccc1C(=O)NCCN(CC)CC`, the Potency result in test [7] is “inactive”.

`CC(C)N(CCC(=O)c1ccc2ccccc2c1)Cc1ccccc1`: the Potency in [8] was 3.16 µM (active). The compound was called inactive in [13], in test [14], in test [15] and in test [16].

As to `CCCN(CCC)C(=O)C(CCC(=O)OCCCN1CCN(CCOC(=O)Cc2c(C)n(C(=O)c3ccc(Cl)cc3)c3ccc(OC)cc23)CC1)NC(=O)c1ccccc1` (stereo unspecified), the Potency entry in [7] was “inactive”.

Consider `O=C(O)c1ccccc1S`, for which the Potency result in [7] is “inactive”.

`CCOC(=O)OCC/C(SC(=O)OCC)=C(\C)N(C=O)Cc1cnc(C)nc1N`: the Potency result in test [7] is “inactive”.
